In the library only some 14% were active in any assay of this set; here they are far more common.
Sm TGR block: blocks Schistosoma mansoni thioredoxin glutathione reductase; purified TGR, DTNB reduction, TNB absorbance 405 nm; Potency, µM (top dose mostly 114 µM), inactives show at the top dose activity change, negative = inhibition, most hits filed as inhibitors; hit rate 3% among 360,000; AID 485364; note: potency is the fitted concentration of half-maximal effect; nearly all actives have a fitted effect of over 60% in size
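TGR 20 nM + NADPH 100 uM (dispensed conc.), cpd preinc 15 min RT; start with NADPH (500 uM addition) then DTNB (15 mM addition). Kinetic TNB absorbance, 405 nm filter. Four-parameter Hill fit across titration.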
Pf growth 48h: P. falciparum growth inhibition at 48 hours (one generation); P. falciparum luciferase growth in erythrocytes, 48 h; Potency, µM (series often up to 28.7 µM), without a hit: top-dose activity change, negative = inhibition, usual class: inhibitors; hit rate 5.9% among 310,000; AID 504832; note: potency is the fitted concentration of half-maximal effect
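Here the parasites carry a stable luciferase gene and grow inside erythrocytes in Albumax-based RPMI medium with compound for one erythrocytic cycle. Activity is scored as loss of luminescent signal.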
Pf growth 96h: P. falciparum growth inhibition at 96 hours; AID 504834; P. falciparum luciferase reporter growth, 96 h; hit rate 6.9% among 320,000; Potency, µM (doses to about 28.7 µM), without a hit: at the highest dose activity change, negative = inhibition, actives largely listed as inhibitors; note: potency is the fitted concentration of half-maximal effect
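Delayed-death screen, second-generation endpoint: infected erythrocytes, 2% hematocrit, 0.05% parasitemia final; 96 hours at 37 C, 5% CO2; luciferase detection reagent; luminescence decrease equals reduced growth.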
HCMV inh: blocks human cytomegalovirus replication; hit rate 4.5% among 410,000; AID 1259415; activity change, negative = inhibition, % at 57.5 µM; HFF cells, HCMV-luciferase reporter, 72 h; hits give low values; in the data active = activity change below about -60%; inconclusive = no clear call, values can overlap the other calls; inactive = above about -39%
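Luciferase read-out from HCMV-luciferase-infected HFFs (MOI 1 PFU/cell) 72 h post infection at 37C; compounds added after 16 h cell attachment; activity normalized between buffer-only basal and Salinomycin (10uM) inhibitor controls.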
FBPA Giardia inh: Giardia lamblia aldolase inhibition; A8B2U2; purified Giardia FBPA; Potency, µM (titrated, usually from 59.6 µM), for the others: at the top dose activity, negative = inhibition, hits mostly inhibitors; hit rate 0.71% among 290,000; AID 2451; note: potency is the fitted concentration of half-maximal effect; nearly all actives have a fitted effect of over 55% in size
Target sequence (A8B2U2 whole entry, looked up): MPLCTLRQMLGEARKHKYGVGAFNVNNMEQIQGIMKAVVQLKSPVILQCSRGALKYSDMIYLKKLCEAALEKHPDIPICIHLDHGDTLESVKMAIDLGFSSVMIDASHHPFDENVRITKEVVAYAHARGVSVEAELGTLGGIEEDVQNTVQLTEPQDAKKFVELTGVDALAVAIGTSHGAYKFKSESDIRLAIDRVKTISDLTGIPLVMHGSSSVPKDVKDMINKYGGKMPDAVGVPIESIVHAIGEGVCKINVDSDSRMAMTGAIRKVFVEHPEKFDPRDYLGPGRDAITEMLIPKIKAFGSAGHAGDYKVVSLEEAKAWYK
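40 nM FBPA preincubated 10 min at RT with compound (up to 57.5 uM final), then substrate plus GAPDH/TPI/NAD/arsenate coupling and diaphorase/resazurin added. Fluorescence read after 20 min at RT, 525/598 nm.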
An asterisk follows results filed as active; i = inactive; u = inconclusive; x = not tested or not shown; ! = not confirmed by another sample; [ ] = another dose, or the depositor's remark. Unless noted, calls come from the whole dose curve; as a rule, active = well fitted curve in the direction sought with a large enough effect; inconclusive = small, poorly fitted or top-dose-only effect, or another doubt; inactive = no such curve, though single readings can be large; an effect the other way counts as inactive or inconclusive. % is set by controls: 0 for no effect and ±100 for the full control effect.

SMILES | Sm TGR block | Pf growth 48h | Pf growth 96h | HCMV inh | FBPA Giardia inh
CC(C)(CNC(=O)/C=C/c1ccc(F)cc1)CNC(=O)/C=C/c1ccc(F)cc1 | 9% | -20% | u | -3 | -5%
Cc1ccc(-c2cc(C(F)F)n3ncc(C(=O)Nc4ccc(S(=O)(=O)Nc5ccccc5C)cc4)c3n2)cc1 | 0% | 1.9µM* | 15µM* | 20 | 2%
O=[N+]([O-])c1cccc(S(=O)(=O)N2CCCCC2c2cccnc2)c1 (stereo not drawn) | -3% | u | u | -13 | 15%
CCOc1ccccc1-c1nc(-c2ccc(NC(=O)c3ccc(Br)o3)cc2)no1 | -7% | 2.9µM* | 29% | 7 | 1%
Oc1ccc(-c2nc(-c3ccc(F)cc3)c(-c3ccncc3)[nH]2)cc1 | -11% | u | 13µM* | -9 | 1%
CC(C)OCCCNC(=O)c1ccc2c(c1)NC(=O)c1ccccc1S2 | -26% | 3.7µM* | 2% | u | -1%
Nc1sc2c(c1C(=O)NCCc1ccccc1)CCCC2 | x | x | x | 18 | x
c1ccc(-c2cccc(-c3ccccc3)n2)cc1 | 0% | x | 45% | -65* | 0%
CN(c1cccc(NC(=O)CN(c2ccc(C34CC5CC(CC(C5)C3)C4)cc2)S(C)(=O)=O)c1)S(C)(=O)=O | 8% | u | 17µM* | x | -1%
COc1ccc(/C=N/NC(=O)c2cc(OC)c(OC)c(OC)c2)cc1CN1CCc2cc(OC)c(OC)cc2C1C (stereo not drawn) | 5% | u | u | -18 | -4%
Cc1ccc2c(c1)CCCN2C(=O)c1ccoc1C | 50µM* | 0% | x | 3 | -7%
Oc1[nH]c2c(Cl)cc(Cl)cc2c1N=NC(=S)NCC1CCCO1 (stereo not drawn) | -4% | 1.9µM* | 6.6µM* | -68* | 2%
O=C(CCN1C(=O)c2ccccc2Sc2ncccc21)Nc1ccc(F)cc1 | 16µM* | x | x | 12 | x
COC(=O)[C@@H](Cc1ccccc1)NC(=O)[C@H]1CCC(=O)N1C(=O)OCc1ccccc1 | -19% | -6% | 6% | 12 | 10%
N#CC1=C(SCC(N)=O)NC2=C(C(=O)c3ccccc32)C1c1ccc(Cl)cc1 (stereo not drawn) | u | -18% | 57% | -60* | 1%
Cc1cc(=O)oc2cc(OC3C=CC(C#CC(C)(C)C)OC3CO)ccc12 (stereo not drawn) | x | x | x | x | -1%[12.9 µM]
Cc1ccccc1-c1nc2sc3c(c2c(=O)n1N)CCCC3 | 1% | x | 4.7µM* | -30 | 0%
CC(C)Cc1ccc(-c2cc3nc(NCCCn4ccnc4)ccn3n2)cc1 | x | x | x | 56 | x
CCCCC[C@H](O)/C=C/C=C/C=C/[C@H](O)C/C=C\CCCC(=O)O | x | x | x | x | 1%
CCOC(=O)C1CCN(C(=O)c2ccc3nc(-c4ccc(OC)cc4)c(-c4ccc(OC)cc4)nc3c2)CC1 | -2% | 8.3µM* | 8% | 0 | x
Nc1nnc(Cc2ccc(Cl)cc2Cl)s1 | -8% | -17% | 29% | 14 | 2%
CN(C)C(=O)c1cccc(-c2cccc(-c3nc(C(=O)NCc4ccccc4)cc4c3[C@@H](CCO)N(S(=O)C(C)(C)C)C4)c2)c1 (stereo partly drawn) | x | x | x | -61* | x
CCc1ccc(NS(=O)(=O)c2ccc3[nH]cc(C(=O)NCc4ccc(C)cc4)c(=O)c3c2)cc1 | 20% | x | x | -3 | x
O=C(NC(=O)c1c(F)cccc1F)O/N=C1\CCCc2occc21 | -15% | 2.3µM* | 22% | -10 | -1%
C/C(=N\NC(=O)CNc1cccc(C)c1)c1ccc(Br)s1 | -15% | 8% | u | -62* | -1%
SMILES | Sm TGR block | Pf growth 48h | Pf growth 96h | HCMV inh | FBPA Giardia inh
CC1(C)CN(C(Cc2ccccc2)C(N)=O)C1=O (stereo not drawn) | 12% | 40% | 31% | 35 | 5%
COc1ccc(C2c3cc(OC)c(OC)cc3CCN2C(=O)c2cccc([N+](=O)[O-])c2)cc1OC (stereo not drawn) | -2% | u | 9.3µM* | -31 | 8%
COCCN1C(=O)CS/C1=C(/C#N)C(=O)NCc1ccco1 | -17% | u | 15% | -84* | -13%
CCOc1ccc(OCC)c(NC(=O)CN(c2ccc(OC)cc2)S(=O)(=O)c2c(C)noc2C)c1 | 1% | 13µM* | u | 21 | x
CCn1c(CCNC(=O)c2ccc(OC)cc2)nnc1SCc1ccc(Cl)c(Cl)c1 | -19% | u | u | -60* | -2%
C=CCN1C(=O)c2ccc(C(=O)N(C)CC(=O)Nc3c(C)cccc3C)cc2C1=O | -1% | 2% | 26% | 0 | x
COCCNC(=O)C(c1ccc(C)cc1)N(C(=O)CCC(=O)Nc1ccccn1)c1ccccc1C (stereo not drawn) | -13% | -33% | 8.3µM* | -23 | -2%
CN1C(=O)/C(=C/c2ccccc2Cl)Sc2ccc(C(=O)N3CCCC3)cc21 | 11% | u | 40% | u | 0%
CCOC(=O)c1cc(NC(=O)c2ccc(Cl)cc2)c(=O)n2c1oc1ccccc12 | 1% | x | x | -3 | x
Cc1cc(Nc2ccccc2F)n2nc(Cc3ccc(Cl)cc3)nc2n1 | 0% | x | x | -36 | x
CCCCCCCCC(=O)c1c(OC)oc(C=O)cc1=O | x | x | x | -8 | x
Cc1cnc(C(=O)NNC(=O)c2ccc(Br)cc2)cn1 | 1% | 12µM* | u | u | x
C=CCNC(=S)Nc1cccc(NC(=S)NCC=C)c1 | u | 13µM* | u | u | -8%
Nc1c(C(=O)Nc2ccccc2Br)sc2nc(-c3cccs3)ccc12 | 6% | x | x | -71* | x
CCn1c2ccccc2c2cc(NC(=O)C(C)Oc3ccc(OC)cc3)ccc21 (stereo not drawn) | 3% | u | 5.9µM* | -4 | 0%
O=C(NCc1cccnc1)c1ccc(S(=O)(=O)Nc2ccccc2)cc1 | 2% | -30% | -5% | -30 | x
COCC1CCN(Cc2cn(Cc3ccccc3)nc2-c2cc3ccccc3o2)CC1 | 7%[57.1 µM] | u | 31% | 5 | 15%
O=S(=O)(c1ccccc1)N1CCN(Cc2ccccc2)CC1 | -7% | 16% | u | -5 | -5%
COC(=O)[C@@]1(Cc2ccc(OC)cc2)[C@H]2c3cc(C(=O)N4CCCC4)n(Cc4ccc(O)c(OC)c4)c3C[C@H]2CN1C(=O)c1ccccc1 | x | x | x | x | -5%
COc1ccc(-c2cc(OC(=O)c3cccc(Cl)c3)c3c(C)oc(C)c3c(=O)c2)cc1 | 22µM* | x | x | -3 | x
Nn1c(-c2cccs2)nc2sc3c(c2c1=O)CCCC3 | 5% | 240% | 270% | 68 | -3%
CCCN(CCC)CC(=O)Nc1cccc2c1OCO2 | -8% | 2% | 12µM* | -19 | 0%
